# PfHsp90 yeast 2 = reduces growth (ATP signal) of yeast expressing P. falciparum Hsp90; S. cerevisiae expressing PfHsp90, BacTiter-Glo ATP, 48 h; yeast lacking PDR1 and PDR3 efflux regulators; inhibition, % at 9.4 µM; 310,000 compounds, 0.32% hits; AID 504621;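 active means every replicate shows inhibition above about 80%, whatever the replicate mean, limit read from the data; inconclusive means mean inhibition reaches the set limit but some replicate falls short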;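 further: 0% = DMSO neutral controls and 100% = 20 µM radicicol positive controls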
# NSD2 inh = blocks human histone methyltransferase NSD2 | inhibition, % at 12.5 µM | 310,000 compounds, 0.54% hits | NSD2 peptide methylation, AlphaScreen, 120 min; in the data active means inhibition above about 50%
# Glyco luc inh = N-linked glycosylation inhibition; D54 ERlucT glycosylation luciferase reporter, 24 h; percent of 100 nM tunicamycin response; reporter increase, % at 12.5 µM; 360,000 compounds, 0.23% hits;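 active means mean luciferase reporter signal, scaled so untreated is 0 and the glycosylation-blocking control 100, at or above a set limit in every replicate; inconclusive means mean reaches the limit but not every replicate does; inactive means mean below the limit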;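 further: luciferase carries N-glycosylation sites so blocking glycosylation raises the light; 0% = median of neutral control wells and 100% = median of 100 nM tunicamycin wells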
# MITF TRPM1 HTS = MITF TRPM1 promoter activation in melanoma cells | SK-MEL-5 TRPM1-promoter luciferase, 24 h; % of positive control, neutral wells = 0 | activation, % at 12.5 µM | 300,000 compounds, 0.75% hits | AID 588334;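 active means mean activation of at least 80% with every replicate also reaching 80%; inconclusive means mean reaches 80% but some replicate falls short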;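 further: 0% = neutral control wells and 100% = parthenolide positive control wells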
# Wnt act = activates Wnt/beta-catenin signaling in a reporter cell assay; activator, plate reader; activation, % at 9.35 µM; 300,000 compounds, 1.2% hits; AID 743398; in the data active means activation above about 30%, passing the limit was not always enough; inconclusive means no clear call, values can overlap the other calls;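 further: 0% = neutral control wells and 100% = positive control wells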
# TRPM1 prom inh = MITF TRPM1 promoter inhibition in SK-MEL-5 cells | SK-MEL-5 TRPM1 promoter luciferase, 24 h | inhibition, % at 12.5 µM | AID 488899 | 330,000 compounds, 0.83% hits;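 active means mean inhibition across replicates of 60% or more, whatever share of single replicates reaches that level; inconclusive means some that reach 60%, reason not given; inactive means mean inhibition across replicates below 60%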
# Active calls of the source: *; ? = inconclusive; . = no result given. The list is not random: actives were taken first. Their share in the collection is about 2.9%.
SMILES,PfHsp90 yeast 2,NSD2 inh,Glyco luc inh,MITF TRPM1 HTS,Wnt act,TRPM1 prom inh
CCc1ccc2c(c1)/C(=C/C(=O)c1cccs1)C(=O)N2,124*,0,?,.,.,70*
COc1ccc(C2CC(=O)C(c3cccc(Cl)c3)=CN2Cc2ccccc2)cc1 (stereo not given),.,-3,.,.,-4,.
O=C(Nc1ccc(Cl)cn1)Nc1ccc(Cl)cn1,-14,-2,2,25,22,-23
COc1cccc(NC(=O)Cn2c(=O)oc3cc(S(=O)(=O)N4CCCC4)ccc32)c1,-11,-4,-2,1,37*,-2
CC(C)[C@H](NC(=O)c1ccco1)C(=O)Nc1ccc(OC(F)F)cc1,-5,0,-2,-11,-1,7
O=C(NCC(=O)N1CCC(Cc2ccccc2)CC1)c1ccccc1F,.,1,-3,.,45*,.
O=C1NC(Cc2ccccc2)c2nc3cc(F)ccc3c(=O)n2-c2cc(Cl)ccc21 (stereo not given),.,.,.,.,-3,.
Cc1ccc2c(c1)COc1c3ccc(C(=O)NC(C)C)cc3nn1-2,5,.,-2,89*,46*,-85
Cc1cc(NC(=O)Cc2cn(C)c3ccccc23)ccc1Nc1cccnc1,.,.,.,.,-4,.
Cc1cc(C)c(C(=O)Nc2ccccc2)c(CC(C)(C)C(=O)O)c1,3,-5,1,.,-2,-6
O=c1[nH]c(CSc2ccccn2)nc2c1cnn2-c1ccccc1,-8,0,0,32,10,-26
Cn1c(SCC(=O)O)nc2ccccc2c1=O,-2,.,2,-2,-1,-4
C(=N\Nc1nc2ccccc2[nH]1)/c1ccc2c(c1)OCCO2,24,3,-16,.,35*,3
CCN1c2ccccc2NC2C1C(C(C)=O)C(=O)N2c1ccc(Cl)cc1 (stereo not given),-5,-1,-2,-63,-1,65*
COc1ccc(/C=N/NC(=O)c2cccc(NC(=O)c3ccccc3Cl)c2)cc1OC,-22,-7,1,3,-1,-1
CC(C)C1Nc2c(O)cc(Cl)c([N+](=O)[O-])c2C2C=CCC21 (stereo not given),110*,26,0,-16,-2,18
CC(=O)NC1=C(NC2CCS(=O)(=O)C2)C(=O)c2ccccc2C1=O (stereo not given),0,69*,9,-51,-1,49
C=CCSc1nnc2c(n1)OC(c1cccnc1)N(C(C)=O)c1ccccc1-2 (stereo not given),-2,2,-1,0,-3,5
C=C(C(=O)c1ccccc1)C(NC(C)(C)C)c1ccccc1 (stereo not given),-37,.,-19,-98,-21,99*
O=C(CCc1c[nH]c2ccccc12)Nc1ccc(Nc2ccccc2)cc1,.,.,.,.,0,.
O=[N+]([O-])c1ccccc1-c1cc(-c2ccccc2O)n[nH]1,2,4,0,45,36*,-42
CN(Cc1ccccc1)C(=O)COC(=O)CNS(=O)(=O)c1ccc2ccccc2c1,8,0,2,4,3,-1
COCc1[nH]c(=S)[nH]c(=O)c1C,-7,1,0,0,-1,-1
CCCS(=O)(=O)c1cnc(C2COc3ccccc3O2)nc1N (stereo not given),9,1,-18,-70,-9,72*
O=C(NCCc1ccccc1)C(c1cccs1)N(C(=O)CCl)c1ccc(Cl)cc1 (stereo not given),-22,5,8,-86,.,86*
SMILES,PfHsp90 yeast 2,NSD2 inh,Glyco luc inh,MITF TRPM1 HTS,Wnt act,TRPM1 prom inh
Cc1ccc(C(=O)N/N=C/c2c(O)ccc3ccccc23)cn1,-22,22,-9,-61,-1,60
C(=N\NCc1ccccc1)/c1ccc2ncccc2c1,.,2,-6,.,31*,.
CCOC(=O)c1c(NC(=O)COc2ccccc2OCC)sc2c1CC(C)(C)NC2(C)C,-9,1,-2,-84,.,84*
COC(=O)c1ccc(N=NN2CCCCC2)cc1,23,1,-4,89*,0,-91
CCOC(=O)c1c(C)[nH]c(C(=O)OCC(=O)c2ccccc2)c1C,.,-1,-13,122*,49*,-121
Cc1ccc(CN2CCN(Cc3ccccc3)C(CCO)C2)s1 (stereo not given),3,3,0,-3,-2,1
CC(C)C(=O)Oc1ccc(CO)cc1[C@H](CCN(C(C)C)C(C)C)c1ccccc1,.,-1,.,.,.,.
CC(C)(C)N1C(=O)c2ccc(C(=O)Nc3ccc(O)cc3)cc2C1=O,-21,4,4,.,48*,-21
CCOC(=O)c1ccc(N2Cc3ccccc3C2=N)cc1,36,-14,1,46,0,-45
O=C(C1=C(c2ccccc2)C(=O)c2ccccc2C1=O)c1ccccc1,-28,18,-2,-58,-9,64*
Cc1ccc2nc(CSc3nc(C)ccc3C#N)[nH]c2c1,5,33,-8,0,-1,-5
COc1cccc(C=NNc2nc3ccccc3s2)c1OC,21,0,-13,43,51*,-40
N#CCSc1nc2ccccc2c2nc3ccccc3n12,1,-1,7,-78,6,77*
Fc1cccc(CSc2ccc(-c3ccco3)nn2)c1,-1,2,-3,38,30*,-37
Cc1nn(-c2ccccc2)c2sc(C(=O)NCc3ccc4c(c3)OCO4)cc12,.,-3,.,.,.,.
Cn1cnc([N+](=O)[O-])c1Oc1ccc2ccccc2c1,-1,0,47*,-11,.,15
Cc1cc(N/N=C/c2ccc(O)cc2)c2cccc(C)c2n1,-4,0,25,.,-1,51
CC(=NNC(=S)Nc1cccc(Cl)c1)c1ccccn1,124*,.,-13,-32,6,33
O=c1ccc2ccc(OCc3ccccc3)cc2o1,-20,-3,-4,84*,17,-80
O=C(/C=C/c1ccc(Br)cc1)c1ccco1,-2,0,8,5,2,-6
N#Cc1ccc(C#Cc2ccc3oc4ccccc4c(=O)c3c2)cc1,-16,.,3,3,0,-1
Cc1ccc2nc(NC(=O)CN3CCN(c4ccccn4)CC3)sc2c1,9,-9,-2,-6,2,8
O=C(Nc1ccc(Cl)cn1)Nc1ccccc1F,.,-1,2,.,39*,-37
Cc1nc(OCC(C)C)c2sc3nc4c(cc3c2n1)COC(C)(C)C4,.,-1,-5,.,52*,.
CN(CCO)S(=O)(=O)c1ccc2c(c1)C(=NNC(N)=O)c1cc(S(=O)(=O)N(C)CCO)ccc1-2,27,1,1,0,46*,0
COc1ccc(C2CC(c3ccc4ccccc4c3)=NN2C(=O)COC(=O)C2CCC(=O)N2)cc1 (stereo not given),-31,.,-8,75,45*,-75
